Shown are actives, neighbours in structure and some others; about 1.1% of the full set was active somewhere.
HTR5A inv ctr: inverse agonist of human HTR5A in OPRM1-OPRD1 counter-screen; 340,000 compounds, 0.083% hits; HTR5A cell line, luminescence, inverse agonism; P47898; inhibition, % at 9.3 µM; AID 504634; in the data active means inhibition mostly above about 23%, no sharp cut-off; inactive means mostly below about 18%;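 further: 0% = cells with DMSO and 100% = no-cell wells with DMSO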
Target sequence (P47898 whole entry, looked up): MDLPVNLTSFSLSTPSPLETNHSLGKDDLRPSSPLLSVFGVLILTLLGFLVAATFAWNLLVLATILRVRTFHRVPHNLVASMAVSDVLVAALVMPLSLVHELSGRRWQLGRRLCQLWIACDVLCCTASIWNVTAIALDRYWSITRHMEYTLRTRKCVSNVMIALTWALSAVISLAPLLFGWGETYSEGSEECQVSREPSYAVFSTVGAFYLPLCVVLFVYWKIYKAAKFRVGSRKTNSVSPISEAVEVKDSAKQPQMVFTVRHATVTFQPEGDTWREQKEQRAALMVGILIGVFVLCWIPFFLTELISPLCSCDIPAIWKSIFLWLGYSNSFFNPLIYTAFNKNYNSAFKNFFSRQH
OPRM1-OPRD1 ag: OPRM1-OPRD1 heterodimerization agonism; activation, % at 9.3 µM; AID 504326; cells, luminescence; 340,000 compounds, 0.3% hits; P35372+P41143;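 further: 0% = vehicle-treated cells and 100% = reference agonist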
HTR5A ag: counter-screen for OPRM1-OPRD1 agonists: human HTR5A agonism | P47898 | HTR5A agonist assay, luminescence, cell-based | activation, % at 9.3 µM | 340,000 compounds, 0.61% hits; in the data active means activation mostly above about 9.5%, no sharp cut-off; inactive means mostly below about 7.6%;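 further: 0% = cells with vehicle only and 100% = reference agonist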
Bfl-1 A1 inh: inhibitors of the anti-apoptotic protein A1, read as caspase activation. 330,000 compounds, 0.066% hits. caspase activation, % (concentration not given with the values). MEF A1-2A-BIM cells, Caspase-Glo 3/7 luminescence, 3 h; percent of clofoctol response, vehicle zero;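 active means over half of replicate activation scores above 10%, or exactly half above 10 with the replicate mean above 10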
OPRM1-OPRD1 inv: inverse agonists of human mu-delta opioid receptor heterodimerization | cell-based MOR-DOR heterodimer luminescence, inverse agonism | P35372+P41143 | 340,000 compounds, 0.21% hits | inhibition, % at 9.3 µM; in the data active means inhibition above about 22%, passing the limit was not always enough;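 further: 0% = cells with DMSO and 100% = wells without cells with DMSO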
OPRM1-D1 ag cf: OPRM1-OPRD1 heterodimer agonism, confirmation. shares compounds with OPRM1-OPRD1 ag. cells, MOR-DOR heterodimerization, luminescence complementation. activation, % at 9.3 µM. 830 compounds, 45% hits. AID 504904;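 further: 0% = vehicle-treated cells and 100% = reference agonist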
HTR5A ag ctr2: activates human HTR5A in OPRM1-OPRD1 agonist counter-screen; shares compounds with OPRM1-OPRD1 ag; HTR5A agonist counterscreen, cell luminescence; activation, % at 9.3 µM; 830 compounds, 8% hits; AID 504905; in the data active means activation above about 17%;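 further: 0% = vehicle-treated cells and 100% = reference agonist response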
The depositor's hits bear a star; i = inactive; . = no result shown. Unless noted, no stated cut-off is given here; in the data, active means activation above about 18%; inactive means the rest.

SMILES | HTR5A inv ctr | OPRM1-OPRD1 ag | HTR5A ag | Bfl-1 A1 inh | OPRM1-OPRD1 inv | OPRM1-D1 ag cf | HTR5A ag ctr2
Cc1c(CCOC(=O)c2ccccc2)sc[n+]1CC(=O)c1ccc(Br)cc1 | -17.2 | 35.7* | 5.8 | -0.2 | -288.0 | 54.0* | -1.0
O=C(O)c1ccc2c3n(nc2c1)-c1ccc(Cl)cc1CO3 | . | . | . | -7.2 | . | . | .
c1ccc(CN2CCN(C(c3ccccc3)c3ccccc3)CC2)cc1 | -14.8 | 26.2* | -2.6 | -0.6 | -130.7 | 19.2* | -3.7
O=C(C[n+]1cnn(CC(=O)c2ccc(Cl)cc2Cl)c1)c1ccc([N+](=O)[O-])cc1 | -13.6 | 54.4* | 3.7 | 0.5 | -297.9 | 5.2 | 4.4
COc1ccc(NC(=O)CN2CCc3ccccc3C2)cc1S(=O)(=O)N1CCOCC1 | -16.1 | 50.9* | 2.9 | -0.2 | -344.6 | 3.0 | 8.3
c1ccc(CNc2c3ccccc3nc3ccccc23)cc1 | 5.0 | 22.1* | -1.3 | -0.5 | -122.2 | 0.8 | -2.2
Cc1ccc(NC(=O)Nc2cc(Cl)ccc2C2COC(=O)C2=N)cc1 (centres undefined) | -3.5 | 23.1* | 1.2 | -2.5 | -118.5 | 4.8 | 39.4*
O=C1C(=O)N(CCS(=O)(=O)c2ccccc2)c2ccc(Cl)cc21 | -1.9 | -0.7 | 0.5 | 0.6 | 3.5 | . | .
CCOC(=O)c1cc2sc(C)cc2n1CC(=O)N1CCOCC1 | 9.5 | 0.2 | -4.1 | 0.7 | -1.4 | . | .
COc1cccc(-c2nn(-c3ccccc3)cc2CN(C)C(C)c2ccncn2)c1 (centres undefined) | -16.6 | 24.7* | 6.7 | -0.7 | -161.5 | -2.2 | -1.8
O=C(O)c1ccc(Cl)c(S(=O)(=O)NC(Cc2c[nH]c3ccccc23)C(=O)O)c1 (centres undefined) | 1.4 | -1.8 | -0.4 | 0.9 | 9.1 | . | .
Cc1ccc(C)c(NC(=O)C(=O)NCCc2c[nH]c3ccccc23)c1 | -19.9 | -0.2 | -0.5 | -0.6 | 1.2 | . | .
CCOC(=O)C1(CC2CC2)CCN(Cc2cn[nH]c2-c2cccc(F)c2)CC1 | -4.7 | 16.2 | -2.9 | 0.5 | -111.0 | . | .
COc1ccc(N2C(=S)N=C(Nc3ccccc3)C23CCCCC3)cc1 | -5.2 | 28.9* | 0.0 | 0.3 | -151.5 | 16.1 | 4.9
Cc1ccc(-c2nnn(CC(=O)Nc3ccc(S(=O)(=O)N4CCC(C)CC4)cc3)n2)cc1 | -65.3 | 46.6* | 15.1* | 1.9 | -229.6 | 26.0* | 8.2
O=C(Nn1cnc2ccccc2c1=O)c1ccccc1[N+](=O)[O-] | -6.4 | -4.1 | 2.4 | 1.4 | 20.6 | . | .
COc1ccc(C(=O)OCC(=O)N(C)C2CCS(=O)(=O)C2)cc1Br (centres undefined) | 10.2 | 75.6* | -1.6 | -1.0 | -297.7 | -1.2 | -0.4
COc1cccc(CN(C)C(=O)c2cccc(OC3CCN(C4CCCC4)CC3)c2)c1 | 19.0 | 0.8 | -3.2 | -0.6 | -4.3 | . | .
CC1(NC(=O)CC(c2ccccc2)(c2ccccc2)c2ccccc2)CCN(CCCc2ccccc2)C1=O (centres undefined) | 17.6 | 237.0* | 2.6 | 1.2 | i | 193.2* | -2.0
Cc1ccc(-n2c([S-])c(C(=O)Nc3ccc(OC(F)F)cc3)[n+]3ccc(C(=O)NCCO)cc23)cc1C | 19.5 | 18.6* | -2.2 | -0.6 | -93.1 | 0.4 | 3.4
CC(C)c1ccc(S(=O)(=O)Nc2ccc(SC(F)F)cc2)cc1 | -7.2 | 18.3* | 2.1 | 1.3 | -113.6 | -0.3 | -4.0
NC(=O)COC(=O)c1ccc(S(=O)(=O)N2CCCCCC2)cc1 | 3.5 | -3.5 | -1.4 | 1.4 | 16.9 | . | .
CCOC(=O)c1cccnc1SCC(=O)N(CC)c1cccc(C)c1 | -8.6 | -0.9 | 2.8 | 1.2 | 4.8 | . | .
Cc1cc(/C=C2/C(=O)NN(c3ccccc3)C2=O)c(C)n1-c1ccc(O)cc1 | 8.9 | 60.7* | -3.0 | 0.1 | -314.4 | 50.2* | -4.8
NNc1nc(-c2ccccc2)cc(-c2ccccc2O)n1 | 27.9 | -3.5 | -10.1 | 0.7 | 20.0 | . | .
COc1ccc(-c2cc(C3CCN(c4cc(Cl)nc(N)n4)CC3)[nH]n2)cc1 | -11.1 | 0.1 | 4.9 | 1.7 | -0.4 | . | .

Screening data: PubChem BioAssay, several laboratories
